This passage reports inhibition and score results from PubChem BioAssay.

Each structure is given as a SMILES string. Several values for one entry are separate records, joined by “and”; a condition that tells them apart may be missing. Identical values can stand only once.

In general, inhibition refers to the relative decrease from the control value, in per cent.

The first assay in a line: polyglutamine-triggered caspase-3 activation inhibitors, cell-based (AID 1583). The following applies: polyglutamine-induced caspase-3 activation, cell assay; stronger effect = higher value;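 tested at 10 µM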.
As for `CCC(=O)OC1CCC2C3CCc4cc(O)ccc4C3CCC12C` (stereo not drawn), the inhibition stood at 6.67%.

Consider `CC(=O)CCC1C2=NC(=C\C3=NC(=C(/C)C4=NC(C)(C5[N-]/C(=C\2C)C(C)(CCC(=O)NCC(C)OP(=O)(O)O[C@@H]2[C@@H](CO)OC(n6cnc7cc(C)c(C)cc76)[C@@H]2O)C5CC(N)=O)C(C)(CC(N)=O)C4CCC(N)=O)/C(C)(CC(N)=O)C3CCC(N)=O)/C1(C)C.[CH2-][C@H]1OC(n2cnc3c(N)ncnc32)[C@H](O)[C@@H]1O.[Co+2]` (stereo partly drawn), for which the inhibition was found to be 55.6%.

As for `Fc1ccc(C(c2ccccc2)(c2ccccc2F)n2ccnc2)cc1` (stereo not drawn), the inhibition was -9.56% and 14%.

Turning to `CCC(=O)c1ccc2c(c1)N(CC(C)N(C)C)c1ccccc1S2` (stereo not drawn), the inhibition is -29.2%.

A short description of a further assay: suppressors of polyQ aggregation in yeast, 75Q-TubU reporter (AID 1593). The following applies: Yeast 75Q polyglutamine aggregation reporter.
`CCC(=O)OC1CCC2C3CCc4cc(O)ccc4C3CCC12C` (stereo not drawn) came in with a score of 0.64.

The compound `CC(=O)CCC1C2=NC(=C\C3=NC(=C(/C)C4=NC(C)(C5[N-]/C(=C\2C)C(C)(CCC(=O)NCC(C)OP(=O)(O)O[C@@H]2[C@@H](CO)OC(n6cnc7cc(C)c(C)cc76)[C@@H]2O)C5CC(N)=O)C(C)(CC(N)=O)C4CCC(N)=O)/C(C)(CC(N)=O)C3CCC(N)=O)/C1(C)C.[CH2-][C@H]1OC(n2cnc3c(N)ncnc32)[C@H](O)[C@@H]1O.[Co+2]` (stereo partly drawn) returned a score of 1.56.

In the case of `Fc1ccc(C(c2ccccc2)(c2ccccc2F)n2ccnc2)cc1` (stereo not drawn), the score is 1.45 and 0.36.

In turn, `CCC(=O)c1ccc2c(c1)N(CC(C)N(C)C)c1ccccc1S2` (stereo not drawn) showed a score of 1.17.
